Where “and” joins values, the source holds several entries; their conditions need not be identical. Equal values may be shown once. Records with an inconclusive call do not appear. Where a structure was tested more than once in an assay, its records may differ in their call. Calls of active or inactive are those of the source. Rule for the calls, unless noted: active = hit-call score of the fitted dose curve at least 0.9, where 1 is the maximum; inactive = score below 0.9.
What was measured:
[1] = molecular target: Nucleoli Translocation, AR (gene 367) (UniProt P10275); experiment: UPITT_HCI_U2OS_AR_TIF2_Nucleoli_Antagonist: University of Pittsburgh U2OS Androgen Receptor-Transcriptional Intermediary Factor 2 (AR-TIF2) Antagonism High Content Imaging Assay for Nucleoli Translocation (AID 2283997; active = hit-call score of the fitted dose curve at least 0.9, where 1 is the maximum)
Procedure, shortened: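 An antagonist-mode imaging screen: engineered U2OS (AR-RFP, TIF2-GFP) exposed to 20 uM compound, 0.2% DMSO. Activity reflects nucleolar red fluorescence change relative to DHT baseline.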

[2] = molecular target: Ratio of Nucleoli Translocation and Cytoplasm, AR (gene 367) (UniProt P10275); experiment: UPITT_HCI_U2OS_AR_TIF2_Nucleoli_Cytoplasm_Ratio_Antagonist: University of Pittsburgh U2OS Androgen Receptor-Transcriptional Intermediary Factor 2 (AR-TIF2) Antagonism High Content Imaging Assay for Ratio of Nucleoli Translocation and Cytoplasm (AID 2283999; active = hit-call score of the fitted dose curve at least 0.9, where 1 is the maximum;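 note: antagonists lower the DHT-driven ratio of nucleolar to cytoplasmic red signal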)
Procedure, shortened: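 Read-out is the ratio of nucleolar to cytoplasmic AR-RFP fluorescence, imaged by high-content microscopy in U2OS cells coexpressing TIF2-GFP. Single-point 20 uM screen, triplicate confirmation, then 0.195–50 uM dose response; activity referenced to DHT baseline.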

[3] = CCTE_Simmons_MITO_basal_resp_rate: CCTE's HepG2 Seahorse XF Respirometric Screening Assay at Basal Respiratory State, Simmons Lab (AID 2284001); details: actives raise or lower the signal
Procedure, shortened: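 Readout is oxygen consumption rate after test compound injection, measured by Seahorse XF in HepG2 cells. Seven concentrations from 125 nM up to 100 uM final are tested, and activity in either direction is fitted against DMSO.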

[4] = CCTE_Simmons_MITO_max_resp_rate: CCTE's HepG2 Seahorse XF Respirometric Screening Assay at Maximal Respiratory State [uncoupled], Simmons Lab (AID 2284002); details: actives raise or lower the signal
Procedure, shortened: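 HepG2, Seahorse XF96, maximal OCR post-FCCP. Cpd 125 nM–100 uM final (7 conc), n=3 biological. Kinetic reads every 6 min (3 min mix/3 min measure) over 72 min; fit bidirectional vs DMSO.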

[5] = CCTE_Shafer_MEA_acute_spike_number: CCTE's Neural Acute Assay for Total Number of Spikes, Shafer Lab (AID 2284008);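 for AC50: curve fitted for decrease in spike count so AC50 reflects inhibitors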
Procedure, shortened: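 Rat cortical cultures, DIV 13/15, 37 C. 40 min baseline rec, cpd 0.03-40 uM, 40 min post-dose rec. Band-pass 300-5000 Hz, spike threshold 8x rms; % change in spike count per well, DMSO neg ctrl, loss-of-signal fit.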

[6] = CCTE_Shafer_MEA_acute_firing_rate_mean: CCTE's Neural Acute Assay for Mean Firing Rate, Shafer Lab (AID 2284009);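 note: analyzed for loss of signal so actives lower firing rate relative to DMSO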
Procedure, shortened: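 Spontaneous spiking of primary rat cortical networks, DIV 13/15, 37 C. Compound 0.03-40 uM, n ≥3 wells; 40 min baseline vs 40 min treated. Endpoint fitted in loss-of-signal direction against DMSO.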

[7] = CCTE_Harrill_HTTr_Viability_MCF7: CCTE's 6-hour Cell Viability Assessment for the High-Throughput Transcriptomics (HTTr) Platform, in MCF-7 cells cultured in DMEM + 10% fetal bovine serum, Harrill Lab (AID 2284010)
Procedure, shortened: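 PI exclusion, high-content imaging; 8-pt dilution series, 6 h exposure; bidirectional fit vs DMSO (neg. ctrl/baseline); gain of signal = loss of membrane integrity.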

[8] = CCTE_Harrill_HTTr_Apoptosis_MCF7: CCTE's 6-hour Apoptosis Assessment for the High-Throughput Transcriptomics (HTTr) Platform, in MCF-7 cells cultured in DMEM + 10% fetal bovine serum, Harrill Lab (AID 2284011)
Procedure, shortened: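 Read-out: CellEvent Caspase 3/7 Green signal by high content imaging, gain-of-signal indicating apoptosis. MCF-7 cells, DMEM + 10% FBS, eight-point dilution series, 6 h exposure. Curves fitted bidirectionally relative to DMSO negative control.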

[9] = CCTE_Harrill_HTTr_CellCount_MCF7: CCTE's Cell Proliferation Assessment for the High-Throughput Transcriptomics (HTTr) Platform, Harrill Lab (AID 2284012; active = hit-call score of the fitted dose curve at least 0.9, where 1 is the maximum;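 note: count of Hoechst-stained nuclei per well by high-content imaging in MCF-7 cells; cells exposed to compound for six hours; intended direction is loss of nuclei count meaning fewer cells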)
Procedure, shortened: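 Readout: Hoechst nuclear count by high-content imaging. MCF-7, 8-point dilution series, 6 h exposure. Bidirectional fit vs DMSO baseline.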

[10] = CCTE_Shafer_MEA_acute_burst_number: CCTE's Neural Acute Assay for Single-Electrode Bursts, Shafer Lab (AID 2284013)
Procedure, shortened: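 Burst totals were derived with adaptive spike detection (8x rms threshold) on filtered signals from rat cortical cultures; change relative to pre-treatment baseline after 40-min compound exposure (0.03-40 uM) was fitted in the negative direction against DMSO.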

[11] = CCTE_Shafer_MEA_acute_burst_duration_mean: CCTE's Neural Acute Assay for Mean Burst Duration, Shafer Lab (AID 2284014);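 note: hits are decreases in mean burst duration relative to DMSO controls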
Procedure, shortened: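 Acute exposure of mature rat cortical networks (DIV 13 or 15) grown on microelectrode arrays to 0.03-40 uM compound. Mean burst duration compared with the 40-min pre-dose baseline over a 40-min post-dose recording at 37 C.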

[12] = CCTE_Shafer_MEA_acute_per_burst_spike_number_mean: CCTE's Neural Acute Assay for Average Number of Spikes Per Burst, Shafer Lab (AID 2284015);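 note: hits are decreases in mean spikes per burst versus baseline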
Procedure, shortened: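 We recorded spontaneous network firing of rat cortical neurons for 40 min before and 40 min during exposure to compound at 0.03-40 uM, at 37 C. Spikes were detected adaptively at 8x rms noise, and the change in average spikes per burst was fitted against DMSO.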

[13] = CCTE_Shafer_MEA_acute_interburst_interval_mean: CCTE's Neural Acute Assay for Mean Interburst Interval, Shafer Lab (AID 2284016);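 note: percent change of mean interburst interval versus each well's own pre-dose baseline; curves fitted for decrease in interburst interval relative to DMSO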
Procedure, shortened: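 MEA recording of spontaneous network bursting in primary rat cortical cultures; mean interburst interval was compared before and after a 40-min compound exposure (0.03-40 uM) and expressed as percent change, relative to DMSO.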

[14] = CCTE_Shafer_MEA_acute_burst_percentage_mean: CCTE's Neural Acute Assay for Percentage of Spikes in a Burst, Shafer Lab (AID 2284017);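 for AC50: curve fitted for loss of signal so potency reflects decreased burst percentage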
Procedure, shortened: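 Compounds were tested at 0.03-40 uM on primary rat cortical neuron networks grown over microelectrodes, with at least three wells per compound. Spontaneous firing was recorded for 40 min before and 40 min after dosing, and the change in burst percentage was computed per well.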

[15] = CCTE_Shafer_MEA_acute_burst_percentage_std: CCTE's Neural Acute Assay for Standard Deviation of Burst Percentage, Shafer Lab (AID 2284018);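 note: fitted in the negative direction so actives lower burst percentage SD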
Procedure, shortened: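 Primary rat cortical neurons on 16-electrode MEA wells were recorded 40 min at baseline (DIV 13 or 15), then 40 min after compound (0.03-40 uM), at 37 C. Well value is SD across electrodes of spikes-in-bursts/total spikes; endpoint is percent change, DMSO-referenced.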

[16] = CCTE_Shafer_MEA_acute_per_network_burst_spike_number_mean: CCTE's Neural Acute Assay for Average Number of Spikes in a Network Burst, Shafer Lab (AID 2284019);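 for AC50: curve fitted for loss of signal so actives reduce spikes per network burst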
Procedure, shortened: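 Acute exposure of rat primary cortical networks (DIV 13/15) on MEAs; adaptive spike detection at 8x rms noise, 37 C. Percent change in spikes per network burst after 40 min with compound (0.03-40 uM), negative direction vs DMSO.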

[17] = molecular target: Nucleoli Translocation, AR (gene 367) (UniProt P10275); experiment: UPITT_HCI_U2OS_AR_TIF2_Nucleoli_Agonist: University of Pittsburgh U2OS Androgen Receptor-Transcriptional Intermediary Factor 2 (AR-TIF2) Agonism High Content Imaging Assay for Nucleoli Translocation (AID 2283998; active = hit-call score of the fitted dose curve at least 0.9, where 1 is the maximum)
Procedure, shortened: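 RFP-AR / GFP-TIF2 cells; cpds diluted in serum-free medium; single-point screen 20 uM final (0.2% DMSO), actives confirmed in triplicate; conc-response 0.195–50 uM final (0.5% DMSO). Readout: nucleolar red fluorescence, positive direction vs DMSO.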

[18] = CCTE_Harrill_HTTr_Apoptosis_PRF_DMEM_6hr: (Pilot) CCTE's 6-hour Apoptosis Assessment for the High-Throughput Transcriptomics (HTTr) Platform, in MCF-7 cells cultured phenol red-free DMEM + 10% charcoal-stripped fetal bovine serum, Harrill Lab (AID 2283984)
Procedure, shortened: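 Caspase-3/7 activity (CellEvent Green) read by high-content imaging 6 h after dosing, eight concentrations. Cells: MCF-7, phenol red-free DMEM with 10% charcoal-stripped serum. Curves fit both directions against DMSO.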

[19] = CCTE_Harrill_HTTr_Apoptosis_PRF_DMEM_24hr: (Pilot) CCTE's 24-hour Apoptosis Assessment for the High-Throughput Transcriptomics (HTTr) Platform, in MCF-7 cells cultured in phenol red-free DMEM + 10% charcoal-stripped fetal bovine serum, Harrill Lab (AID 2283986)
Procedure, shortened: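 Eight concentrations tested for 24 h on MCF-7 grown in charcoal-stripped serum, phenol red-free DMEM. High content imaging of CellEvent Caspase 3/7 Green signal gives apoptosis read-out, fitted both ways relative to DMSO.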

DIO1 (gene 1733) = experiment: CCTE_GLTED_hDIO1: CCTE's human Deiodinase 1 (DIO1) Inhibition Assay, Great Lakes Toxicology and Ecology Division (GLTED) Lab (AID 2283987; active = hit-call score of the fitted dose curve at least 0.9, where 1 is the maximum;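 note: isolated human DIO1 enzyme in a cell-free setup rather than cells; enzyme activity read as free iodide liberated from substrate via Sandell-Kolthoff colorimetry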)
Procedure, shortened: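 Steps: human DIO1 enzyme plus test chemical, 3 h incubation; free iodide then quantified in a second Sandell-Kolthoff step by absorbance. DMSO served as negative control and baseline.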

Measured: AC50

Chain of Nucleoli Translocation, AR (gene 367) (P10275 whole entry, looked up): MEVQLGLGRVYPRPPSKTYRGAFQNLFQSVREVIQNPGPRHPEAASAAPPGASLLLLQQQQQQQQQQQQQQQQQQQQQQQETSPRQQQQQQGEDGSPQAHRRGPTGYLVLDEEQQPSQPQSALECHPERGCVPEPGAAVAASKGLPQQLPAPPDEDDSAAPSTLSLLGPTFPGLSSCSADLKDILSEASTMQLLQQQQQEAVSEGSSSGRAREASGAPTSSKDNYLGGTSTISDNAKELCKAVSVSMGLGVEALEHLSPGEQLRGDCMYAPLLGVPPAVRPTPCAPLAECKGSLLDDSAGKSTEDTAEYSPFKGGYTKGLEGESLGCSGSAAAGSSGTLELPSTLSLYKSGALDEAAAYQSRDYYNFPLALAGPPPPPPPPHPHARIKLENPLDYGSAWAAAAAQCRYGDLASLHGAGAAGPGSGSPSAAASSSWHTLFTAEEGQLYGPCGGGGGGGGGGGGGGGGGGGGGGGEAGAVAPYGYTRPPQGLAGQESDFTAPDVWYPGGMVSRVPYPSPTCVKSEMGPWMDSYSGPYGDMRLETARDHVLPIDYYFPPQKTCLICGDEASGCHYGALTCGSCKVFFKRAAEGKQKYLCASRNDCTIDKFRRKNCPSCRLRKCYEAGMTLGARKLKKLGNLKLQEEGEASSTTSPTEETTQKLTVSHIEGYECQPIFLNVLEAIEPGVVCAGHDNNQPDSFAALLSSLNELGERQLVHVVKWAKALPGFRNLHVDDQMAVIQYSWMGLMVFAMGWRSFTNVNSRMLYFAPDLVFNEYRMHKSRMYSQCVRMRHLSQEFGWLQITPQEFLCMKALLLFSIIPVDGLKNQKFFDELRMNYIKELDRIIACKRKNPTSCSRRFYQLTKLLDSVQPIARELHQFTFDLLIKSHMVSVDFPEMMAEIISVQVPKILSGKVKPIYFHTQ
Chain of Ratio of Nucleoli Translocation and Cytoplasm, AR (gene 367) (P10275 whole entry, looked up): as above

Cc1cc(CCN2CCN(c3nsc4ccccc34)CC2)cc2c1NC(=O)CC2(C)C
inactive: [2] | [10] | [15] | [16]
active: [1] 50 µM | [3] 12.2 µM | [4] 17 µM | [5] 8.94 µM | [6] 8.94 µM | [7] 77.3 µM | [8] 63.6 µM | [9] 92.2 µM | [11] 8.81 µM | [12] 20 µM | [13] 5.98 µM | [14] 32.1 µM

COc1cc(CCC(=O)CC(=O)CCc2ccc(O)c(OC)c2)ccc1O
active: [1] 26.6 µM
inactive: [2] | [7] | [8] | [9]

O=C(/C=C/c1ccc(O)cc1)CC(=O)/C=C/c1ccc(O)cc1
inactive: [17] | [2] | [7] | [8] | [9]
active: [1] 16.3 µM

Cc1oc(-c2ccccc2)nc1CCOc1ccc(C[C@H](Nc2ccccc2C(=O)c2ccccc2)C(=O)O)cc1
inactive: [18] | [19] | [17] | [2] | [7] | [8] | [9]
active: DIO1 (gene 1733) 72.1 µM | [1] 67.6 µM

NC(=O)N(O)[C@@H]1C=C[C@H](Oc2cccc(Oc3ccc(F)cc3)c2)C1
inactive: [5] | [6] | [7] | [8] | [9] | [10] | [15] | [16]
active: [3] 22.1 µM | [4] 32.4 µM | [11] 18.5 µM | [12] 10 µM | [13] 2.69 µM | [14] 12.9 µM

CC#C[C@]1(O)CC[C@H]2[C@@H]3CCC4=CC(=O)CCC4=C3[C@@H](c3ccc(N(C)C)cc3)C[C@@]21C
inactive: [7] | [8] | [9] | [10] | [11] | [12] | [13] | [16]
active: [5] 1.74 µM and 2.84 µM | [6] 1.74 µM and 2.84 µM | [10] 1.66 µM | [12] 32.9 µM | [13] 4.16 µM | [14] 16.3 µM and 5.2 µM | [15] 4.22 µM and 6.02 µM

CCCCCCCCCCCCN1CCCC1=O
active: DIO1 (gene 1733) 159 µM | [3] 31.4 µM | [4] 34.8 µM
not listed: [1] | [2] | [17] | [18] | [19]
inactive: all other assays above

O=[N+]([O-])c1ccc(O)cc1
inactive: [4] | [7] | [8] | [9]
active: [3] 66.5 µM and 66 µM

O=C(O)Cc1cc(I)c(Oc2cc(I)c(O)c(I)c2)c(I)c1
inactive: [18] | [19] | [3] | [4] | [7] | [8] | [9]

CC(C)CCCCCCOC(=O)CCCCC(=O)OCCCCCCC(C)C
not listed: [1] | [2] | [3] | [4] | [17] | [18] | [19] | DIO1 (gene 1733)
inactive: all other assays above

CN1CCN(c2ccccc2/C=C2\SCCN(c3ccc(Cl)c(Cl)c3)C2=O)CC1
active: [5] 10.3 µM | [6] 10.5 µM | [7] 73.7 µM | [9] 77.1 µM | [11] 32 µM | [14] 0.128 µM | [16] 0.207 µM
inactive: [3] | [4] | [8] | [10] | [12] | [13] | [15]

COCC(C)OCC(C)O (configuration not stated)
inactive: [17] | [2] | [7] | [8] | [9]

CCCOc1sc(C(=O)N2CCC(c3cc(CN)ccc3F)CC2)c(C)c1Br
active: [17] 7.93 µM
not listed: [3] | [4] | [7] | [8] | [9] | [18] | [19] | DIO1 (gene 1733)
inactive: all other assays above

Nc1cccc2c(N)cccc12
active: [1] 33.3 µM
inactive: [17] | [2] | [3] | [4] | [7] | [8]

ClC1=C(Cl)C(Cl)(Cl)C(Cl)=C1Cl
inactive: [7] | [8] | [9]
active: DIO1 (gene 1733) 78.5 µM

CC(C)(C)c1ccc(O)c(C(C)(C)C)c1
inactive: [7] | [8] | [9]
active: DIO1 (gene 1733) 108 µM

OCCC(F)(F)C(F)(F)C(F)(F)C(F)(F)C(F)(F)C(F)(F)C(F)(F)C(F)(F)F
not listed: [1] | [3] | [4] | [9] | [18] | [19] | DIO1 (gene 1733)
inactive: all other assays above

c1ccc2c(c1)ccc1ccccc12
inactive: [17] | [2] | [7] | [8]
active: [1] 33.7 µM

NC(=O)N1C(=O)C(C(=O)c2cc(Cl)cs2)c2cc(F)c(Cl)cc21 (configuration not stated)
active: DIO1 (gene 1733) 37.4 µM | [3] 5.91 µM | [4] 17.7 µM
inactive: [1] | [17] | [2] | [7] | [8] | [9]

— PubChem BioAssay (EPA / NIEHS)
